The panel holds about 83,000 compounds, 20% with a hit somewhere; the sample as a whole holds those more often.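 How to read the values: 0–100, growth inhibition (40 = 60% inhibited); 0, no net growth; -100 to 0, cell death (-40 = 40% of starting cells died; -100 = all dead).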 Calls of active or inactive are those of the source. The calls were made as follows: active = growth percent below 10; inactive = the rest.
Each molecule was assayed on HL-60(TB) leukemia (assay: NCI-60 one-dose screen, 48 h (100 = growth as untreated, 0 = no growth, -100 = all killed)). Details: 10 µM unless noted.

Question: Which growth does the source give for `CCOC(=O)c1noc2c1CCc1c-2cn(Cc2ccc(OC)cc2)c1-c1cc(OC)c(OC)c(OC)c1` here?
Answer: -25.5% (active)

Question: How did the growth turn out when `COc1ccc(Sc2[nH]c(C(C)=O)c3ccccc23)cc1` was run?
Answer: 23.3% (inactive)

Question: Which growth does the source give for `COc1ccc(-c2nc(-c3nc4ccc(OC)cc4[nH]3)c3ccccn23)cc1` here?
Answer: 52.1% (inactive)

Question: For `CC[N+](C)(CC)CCO`, which growth is on record?
Answer: 96.9% (inactive)

Question: `O=[N+]([O-])c1ccccc1CN1CCCCC1` was tested. Which growth did it give?
Answer: 101% (inactive)

Question: For `Cc1ccc(NC(=O)c2sc3nc(C)c(Br)c(C)c3c2N)cc1`, which growth is on record?
Answer: 95.2% (inactive)

Question: For `COc1cccc(NC(=O)c2cccc(C3CCc4c(cc(OC)c(OC)c4OC)O3)c2)c1` (stereo not given), which growth is on record?
Answer: 44.2% (inactive)

Question: For `CCCn1c(=S)sc2c(NNC(C)=O)nc(C)nc21`, which growth is on record?
Answer: 58.1% (inactive)

Question: Which growth does the source give for `O=C1OCC/C1=C\OCCCO/C=C1\CCOC1=O` here?
Answer: 104% (inactive)

Question: How did the growth turn out when `CN1C(=O)N(C)[C@H]2NC(NN)=N[C@H]21` was run?
Answer: 102% (inactive)

Question: For `COc1ccccc1N=Nc1c(O)ccc2cc(S(=O)(=O)O)ccc12`, which growth is on record?
Answer: 106% (inactive)

Question: For `CCCCCCCCCCCCCCn1c2ccccc2c2c3c(c4c5cc(OC)ccc5oc4c21)C(=O)NC3=O`, which growth is on record?
Answer: 115% (inactive)

Question: How did the growth turn out when `Clc1ccc(/C=C/c2nc(Nc3ccc(Cl)cc3)c3ccccc3n2)cc1` was run?
Answer: 102% (inactive)

Question: Which growth does the source give for `COc1ccc(C(=O)/C=C/c2cc3c(c(OC)c2)OCC(=O)N3)cc1` here?
Answer: 6.81% (active)

Question: `Cc1ccc(S(=O)(=O)OC2COCOC2C(OS(=O)(=O)c2ccc(C)cc2)C2OCOCC2OS(=O)(=O)c2ccc(C)cc2)cc1` (stereo not given) was tested. Which growth did it give?
Answer: 106% (inactive)

Question: How did the growth turn out when `CS(=O)(=O)c1ccc(-c2[nH]c3ccc(F)cc3c2/C=N/O)cc1` was run?
Answer: 101% (inactive)

Question: Which growth does the source give for `O=C1C=CC(n2cc(F)c(=O)[nH]c2=O)O1` (stereo not given) here?
Answer: 45.3% (inactive)

Question: For `c1ccc(-c2nc(Nc3ccc(-c4nc5ccccc5[nH]4)cc3)nc(N3CCOCC3)n2)cc1`, which growth is on record?
Answer: -32.7% (active)

Question: With `O=[N+]([O-])c1ccc(-c2noc(-c3cccs3)n2)cc1` as the molecule, how does the growth read?
Answer: 70.1% (inactive)

Question: `CCc1c(Nc2ccccc2C)nc(N)[nH]c1=O` was tested. Which growth did it give?
Answer: 88.9% (inactive)

Question: Which growth does the source give for `CNc1nc(S(=O)c2ccc(C#N)cc2)nc2ccccc12` (stereo not given) here?
Answer: 79.9% (inactive)

Question: Which growth does the source give for `COc1nc2c(cc1S(=O)(=O)c1ccccc1)CCc1c-2cnn1Cc1ccccc1` here?
Answer: 26.1% (inactive)

Question: Which growth does the source give for `O=c1ccn(C2OC(F)(CO)C(O)C2F)c(=O)[nH]1` (stereo not given) here?
Answer: 114% (inactive)

Question: How did the growth turn out when `CC(C)OC(=O)NNC(=O)c1ccncc1` was run?
Answer: 85.2% (inactive)

Question: `Cc1nc2ccccc2c(N)c1-c1cc(C)c2c(C)nc3ccccc3c2n1` was tested. Which growth did it give?
Answer: -66.5% (active)

Question: `NC(N)=N/N=C/CO` was tested. Which growth did it give?
Answer: 102% (inactive)

Question: Which growth does the source give for `Cc1ccc(Cl)cc1NC(=O)c1cc2ccccc2cc1O` here?
Answer: -49.5% (active)

Question: `COc1ccccc1C(=O)NC(=S)Nc1ccc(-c2nc3ccccc3[nH]2)cc1` was tested. Which growth did it give?
Answer: 59.7% (inactive)

Question: How did the growth turn out when `O=C1c2ccc3c4c(ccc(c24)C(=O)N1CCNCc1ccccc1)C(=O)N(CCNCc1ccccc1)C3=O` was run?
Answer: -34.6% (active)

Question: With `O=C1Nc2ccccc2/C1=C\c1c(-c2ccccc2)nc2ccccn12` as the molecule, how does the growth read?
Answer: -10.7% (active)

Question: How did the growth turn out when `CCOC(=O)c1cc(C(=O)c2cc(OC)c(OC)c(OC)c2)n2nc(C)ccc12` was run?
Answer: -24.2% (active)

Question: With `Cc1ccc(/C=C/C(=O)c2ccc(NC(=O)CSc3nc4c([nH]3)c(=O)n(C)c(=O)n4C)cc2)c(C)c1` as the molecule, how does the growth read?
Answer: 94.5% (inactive)

Question: For `COc1ccc(C2C(c3nn[nH]n3)=C(N)Oc3c2ccc2ccccc32)cc1` (stereo not given), which growth is on record?
Answer: 31.9% (inactive)

Question: Which growth does the source give for `C=CCNc1ccc2c3c(cccc13)C(=O)N(N1C(=O)c3cccc4cccc(c34)C1=O)C2=O` here?
Answer: 102% (inactive)

Question: For `Nc1c(C(=O)Nc2cccc3c2OCCO3)sc2nc3c(cc12)C(=O)CCC3`, which growth is on record?
Answer: 12.4% (inactive)

Question: For `O=C(CCCCCCC(=O)Nc1ccc2c(c1)/C(=C/c1ccc[nH]1)C(=O)N2)NO`, which growth is on record?
Answer: 16.5% (inactive)

Question: How did the growth turn out when `Cc1ccc2c(C(C[N+](=O)[O-])c3ccco3)c(-c3ccccc3)[nH]c2c1` (stereo not given) was run?
Answer: -5.69% (active)

Question: How did the growth turn out when `COC(=O)c1cc2c(=O)[nH]cc3c2c(n1)CCC3` was run?
Answer: 74.6% (inactive)

Question: How did the growth turn out when `COc1ccc(C2CC(=O)Nc3c2c(C)nn3-c2nc3ccccc3[nH]2)cc1OC` (stereo not given) was run?
Answer: 31.9% (inactive)

Question: For `CCn1c(SCC(=O)N/N=C(\C)c2ccc(Cl)cc2)nc2c1c(=O)n(C)c(=O)n2C`, which growth is on record?
Answer: 101% (inactive)

— PubChem BioAssay (NCI)
